The values that follow come from PubChem BioAssay AID602449 (Sanford-Burnham Center for Chemical Genomics, 2012).

SMILES strings stand for the structures. The whole screen tested about 360,000 compounds, of which about 5,000 (1.4%) were called active. This excerpt belongs to a sample that is enriched for actives. Values without a mark were called inactive.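 The calls were made as follows: active = inhibition of 50% or more, scaled per plate between neutral and stimulator controls; inactive = the rest.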

The experiment is described as follows: mitochondrial permeability transition pore inhibitors, primary screen, biochemical, isolated mouse mitochondria, absorbance (AID 602449).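 Also: 0% = DMSO wells given calcium and 100% = 1 mM EGTA wells.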 To be noted: Ca2+ swelling absorbance, 30 min, at 10 µM, stronger effect = higher value.
Broadly, the inhibition is the change of the read-out against control, counted positive when it falls. Regarding `CCC(=NCCCO)c1c(O)n(-c2ccc(OC)cc2)c(=O)[nH]c1=O`, the inhibition was 2.3%. As to `CCCCn1c(O)c(C(CC)=NCc2ccco2)c(=O)[nH]c1=O`, the inhibition was -0.1%. `Cc1ccc(C2CN(C)CC2C(=O)c2ccc(F)cc2)cc1` (stereo not given): the inhibition is -0.4%.

For the compound `O=C1C2CCN(CC2)C1(CO)CO`, the inhibition was -0.5%. As for `CCCCC(=O)N/N=C/c1c(O)n(CCC2=CCCCC2)c(=O)[nH]c1=O`, the figure is -4.5%.

In the case of `Cc1ccnc(-n2c(C)cc(/C=C3\C(=O)NC(=S)N(C)C3=O)c2C)c1`, the inhibition was 6.4%. For the compound `O=C(CCCn1c(=O)[nH]c2cc(Cl)ccc2c1=O)N1CCC2(CC1)OCCO2`, the inhibition is 1.1%. Take `COc1ccc(C2NCc3ccc4c(c3-n3cccc32)OCO4)cc1OC` (stereo not given): the inhibition is 68% (active). For the compound `CCN(CC)CCOC(=O)c1cc2cc(COC)ccc2o1`, the inhibition is -3.6%. With `C=CCn1c(O)c(/C=N/N2CCOCC2)c(=O)[nH]c1=S` the figure was -1.7%; with `CCCCCCCCCCCCn1ccc(=N)cc1`, 68.6% (active). Turning to `CC(=O)NCC1=C(c2ccc3ccccc3c2)C[C@@H]2CC[C@H]1N2Cc1ccco1`, the inhibition is -0.6%. As for `CCCCC(=O)N/N=C/c1c(O)n(CC)c(=S)n(CC)c1=O`, the figure is 58% (active); as for `CCOc1ccc(C2SCC(=O)Nc3c2c(C)nn3C2CCOC(C)(C)C2)cc1` (stereo not given), 0.4%; as for `Cn1c(O)c(C=Nc2ccc3c(c2)CCC3)c(=O)n(C)c1=O`, -1.3%.

For `COc1ccc(-c2nc(CS(=O)CC(=O)N3CCC4(CC3)OCCO4)c(C)o2)cc1` (stereo not given), the inhibition was 1%. For the compound `O=Cc1cn(Cc2ccc(F)cc2Cl)c2ccccc12`, the inhibition is 60.7% (active). With `COc1c(O)ccc2c1-c1c3c(cc4c1C(C2)N(C)CC4)OCO3` (stereo not given) the figure was -0.5%; with `O=C(CN1CCCCC1)Nc1ccc(Br)cc1C(=O)c1ccccc1Cl`, 1.1%; with `O=C(NCC1=C(c2ccc3ccccc3c2)C[C@@H]2CC[C@H]1N2Cc1ccco1)c1cccs1`, -1.7%. With `CSc1ccc(C(=O)C2CCCN(Cc3ccn[nH]3)C2)cc1` (stereo not given), the inhibition was 1.7%. With `Cn1c(O)c(C=NCCCC(=O)O)c(=O)n(C)c1=O` the figure was 1.1%; with `CC(Cc1ccccc1)NCCC(c1ccccc1)c1ccccc1` (stereo not given), 104% (active); with `Cc1ccsc1C(=O)C1CCCN(Cc2ccc(O)cc2)C1` (stereo not given), 0.1%. `Cc1cccc(-n2c(O)c(C=NC34CN5CN(CN(C5)C3)C4)c(=O)[nH]c2=O)c1`: the inhibition was 2.5%.

Regarding `COc1ccc2c(c1)[C@]13CCCCC1C(C2)N(C)CC3` (stereo not given in full), the inhibition was -3%. With `CCCCCCN=C(CC)c1c(O)n(CCCC)c(=O)[nH]c1=O` the figure was 79.8% (active). With `C[C@H]1CN([C@@H](C)CO)C(=O)CCCn2nncc2CO[C@H]1CN(C)C(=O)Oc1ccccc1` the figure was 0.9%; with `CCN(CC)C(=O)c1ccc(NC(=O)c2sccc2-c2ccccc2)cc1`, 0.3%.

`c1ccc(C2NCc3ccccc3-n3cccc32)cc1` (stereo not given): the inhibition was 0.4%.

With `O=C1/C(=C\c2ccc3c(c2)OCO3)N2CCC1CC2`, the inhibition was -0.8%. With `CCOc1cccc(=NC2CCCCC2)c2c(C)[nH]c(C)c12` the figure was 62.7% (active). As for `CC(=CCOc1ccc2ccc(=O)oc2c1)C1=CC(=O)C(C)(C)O1`, the figure is 1.5%. As for `O=c1c2ccccc2nc(-c2ccc(Cl)cc2Cl)n1-c1ccncc1`, the figure is 0.3%; as for `O=C(Nc1cccc2ccccc12)N1CCC2(CC1)OCCO2`, 0.6%.
